{"source": "PubChem BioAssay AID1345085", "about": "(National Center for Advancing Translational Sciences (NCATS), 2018)", "note": "Results filed as inconclusive are left out. Calls of active or inactive are those of the source. The call rests on the fitted dose curve; in most records, active means well fitted cell-killing curve with a large enough effect; inconclusive means small, poorly fitted or top-dose-only effect, or effect the other way; inactive means no such curve, though single readings can be large or run the other way. On the % scale 0 is the no-effect control and ±100 the full control effect; potency means the concentration at half of the fitted maximal effect.", "data": [{"system": "C33A", "test": "Confirmatory qHTS for gynecologic anti-cancer compounds from libraries of approved drugs and bioactive compounds; further: nearly all actives have a fitted effect of over 55% in size", "conditions": "gynecologic cancer cell panel viability, ATPlite luminescence, 48 h; series mostly up to 57.6 µM; activity change, negative = viability loss: at the top concentration", "in_short": "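Cells (1,000/well) were plated, left 16 h at 37 C/5% CO2, then given compound at 11 concentrations (1:3) from 57.5 uM to 0.977 nM for 48 h. ATPlite luminescence after 15 min at room temperature gave IC50 values.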", "values": [{"smiles": "CNCc1ccc(-c2[nH]c3cc(F)cc4c3c2CCNC4=O)cc1", "activity change, negative = viability loss": "0.266% (inactive)"}, {"smiles": "CCCS(=O)c1ccc2nc(NC(=O)OC)[nH]c2c1", "note": "(stereo unspecified)", "activity change, negative = viability loss": "-5.48% (inactive)"}, {"smiles": "Cc1cnc(CNC(=O)c2c(=O)c3ccc(N4CCCN(C)CC4)nc3n3c2sc2ccccc23)cn1", "activity change, negative = viability loss": "-18.8% [at 10.7 µM] (inactive)"}, {"smiles": "CC(Oc1ccc2[nH]nc(/C=C/c3cnn(CCO)c3)c2c1)c1c(Cl)cncc1Cl", "note": "(stereo unspecified)", "activity change, negative = viability loss": "11.8% (inactive)"}, {"smiles": "Fc1cc(-c2cccc3ncc(-c4cnn(C5CCNCC5)c4)nc23)cc(F)c1CN1CCOCC1", "Potency": "24.3 µM (active)"}, {"smiles": "Cn1c(=O)c(F)c(Nc2ccc(I)cc2F)c2c(=O)n(CC(O)CO)cnc21", "note": "(stereo unspecified)", "activity change, negative = viability loss": "-20.6% (inactive)"}, {"smiles": "CCN1CCN(Cc2ccc(Nc3ncc(F)c(-c4cc(F)c5nc(C)n(C(C)C)c5c4)n3)nc2)CC1", "activity change, negative = viability loss": "-25.7% (inactive)"}, {"smiles": "O=C1N(c2ccccc2)c2ccccc2C1(Cc1ccncc1)Cc1ccncc1", "activity change, negative = viability loss": "6.9% (inactive)"}, {"smiles": "Cc1nc(N)nc(N)c1-c1ccc(Cl)c(Cl)c1", "Potency": "0.172 µM (active)"}, {"smiles": "C[C@@H](Oc1cc(-c2cnn(C3CCNCC3)c2)cnc1N)c1c(Cl)ccc(F)c1Cl", "Potency": "24.3 µM (active)"}, {"smiles": "CCN1C[C@H](C)n2c(c(O)c3c(=O)n(Cc4ccc(F)c(Cl)c4)nc(C(=O)NC)c32)C1=O", "activity change, negative = viability loss": "6.55% (inactive)"}, {"smiles": "CCN1CCN(Cc2ccc(-c3cc4c(NC(C)c5ccccc5)ncnc4[nH]3)cc2)CC1", "note": "(stereo unspecified)", "Potency": "27.3 µM (active)"}, {"smiles": "C=CC(=O)Nc1cccc(Oc2nc(Nc3ccc(N4CCN(C)CC4)cc3)ncc2Cl)c1", "Potency": "24.3 µM (active)"}, {"smiles": "CNc1nc(Nc2ccc(C(=O)N3CCOCC3)cc2OC)ncc1Cl", "activity change, negative = viability loss": "1.31% (inactive)"}, {"smiles": "Cc1cc(SCc2sc(-c3ccc(C(F)(F)F)cc3)nc2C)ccc1OCC(=O)O", "activity change, negative = viability loss": "-0.815% (inactive)"}, {"smiles": "COc1cc(C(=O)N2CCC(N3CCN(C)CC3)CC2)ccc1Nc1ncc2c(n1)N(C)c1ccccc1C(=O)N2C", "activity change, negative = viability loss": "-2.45% (inactive)"}, {"smiles": "COc1cccc2c1C(=O)c1c(O)c3c(c(O)c1C2=O)C[C@@](O)(C(=O)CO)C[C@@H]3O[C@H]1C[C@H](N)[C@H](O)[C@H](C)O1", "Potency": "1.22 µM (active)"}, {"smiles": "C[C@@]1(C(=O)Nc2ccc(F)nc2)CCCN1c1nc(Nc2cc(C3CC3)[nH]n2)c2cccn2n1", "activity change, negative = viability loss": "13.7% (inactive)"}, {"smiles": "Cc1cnc(Nc2ccc(OCCN3CCCC3)cc2)nc1Nc1cccc(S(=O)(=O)NC(C)(C)C)c1", "activity change, negative = viability loss": "-25.9% (inactive)"}, {"smiles": "COc1ccc2c(c1)c(CC(=O)O)c(C)n2C(=O)c1ccc(Cl)cc1", "activity change, negative = viability loss": "20.9% (inactive)"}, {"smiles": "O=C(NCC(O)CO)c1ccncc1Nc1ccc(I)cc1F", "note": "(stereo unspecified)", "activity change, negative = viability loss": "-24% (inactive)"}, {"smiles": "CCCC(=O)O[C@]1(C(=O)CCl)[C@@H](C)C[C@H]2[C@@H]3CCC4=CC(=O)C=C[C@]4(C)[C@@]3(F)C(=O)C[C@@]21C", "activity change, negative = viability loss": "-1.58% (inactive)"}, {"smiles": "CCN(CC)CCOc1ccc(/C(=C(\\Cl)c2ccccc2)c2ccccc2)cc1", "Potency": "79.4 µM (active)"}, {"smiles": "COc1cc(-c2nn(C3CCC(N4CCN(C(C)=O)CC4)CC3)c3ncnc(N)c23)ccc1NC(=O)c1cc2ccccc2n1C", "note": "(stereo unspecified)", "activity change, negative = viability loss": "-12.7% (inactive)"}, {"smiles": "CN(C)/N=N/c1nc[nH]c1C(N)=O", "activity change, negative = viability loss": "0.0357% (inactive)"}, {"smiles": "Cc1c(C)n(Cc2ccc(-c3ccccc3C(=O)O)cc2)c2ccc(C(=O)N[C@@H](C)c3ccc([N+](=O)[O-])cc3)cc12", "activity change, negative = viability loss": "10.7% (inactive)"}, {"smiles": "C[C@]12CCC(=O)C=C1CC[C@@H]1[C@@H]2[C@@H](O)C[C@@]2(C)[C@H]1CC[C@]2(O)C(=O)CO", "activity change, negative = viability loss": "0.835% (inactive)"}, {"smiles": "CC(=O)Nc1cccc(-n2c(=O)n(C3CC3)c(=O)c3c(Nc4ccc(I)cc4F)n(C)c(=O)c(C)c32)c1", "activity change, negative = viability loss": "-5.55% (inactive)"}, {"smiles": "CC[C@@]1(O)C(=O)OCc2c1cc1n(c2=O)Cc2cc3cc(O)ccc3nc2-1", "Potency": "0.306 µM (active)"}, {"smiles": "COc1ccccc1N1CCN(CC(O)COc2cccc3ccccc23)CC1", "note": "(stereo unspecified)", "activity change, negative = viability loss": "-21.7% (inactive)"}, {"smiles": "CC(C)(C(=O)NCC(F)(F)C(F)(F)F)C(=O)NC1C(=O)Nc2ccccc2-c2ccccc21", "note": "(stereo unspecified)", "activity change, negative = viability loss": "-11% (inactive)"}]}]}
